In PubChem BioAssay (NCI):
About 83,000 compounds went through this panel and 20% of them were active in at least one assay; those are over-represented in the sample as a whole.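 Cell lines were cultured in 96-well plates, exposed to a single compound concentration, and assessed for percent growth 48 hours later.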 Values without a mark were called inactive. Active and inactive are the calls of the source. Rule for the calls: active = growth percent below 10; inactive = the rest.

Legend:
Experiment in all cases: NCI-60 one-dose screen, 48 h (100 = growth as untreated, 0 = no growth, -100 = all killed)
Details in all cases: 10 µM unless noted
DU-145 prostate = system: DU-145 prostate
K-562 leukemia = system: K-562 leukemia
MALME-3M melanoma = system: MALME-3M melanoma
MDA-MB-231 breast = system: MDA-MB-231 breast
RXF 393 renal = system: RXF 393 renal
SF-268 CNS = system: SF-268 CNS
SF-295 CNS = system: SF-295 CNS
SF-539 CNS = system: SF-539 CNS
UACC-257 melanoma = system: UACC-257 melanoma
M14 melanoma = system: M14 melanoma
HCT-15 colon = system: HCT-15 colon
HT29 colon = system: HT29 colon
SNB-75 CNS = system: SNB-75 CNS
SNB-19 CNS = system: SNB-19 CNS
U251 CNS = system: U251 CNS
PC-3 prostate = system: PC-3 prostate
SK-MEL-5 melanoma = system: SK-MEL-5 melanoma
UACC-62 melanoma = system: UACC-62 melanoma
LOX IMVI melanoma = system: LOX IMVI melanoma
SK-MEL-28 melanoma = system: SK-MEL-28 melanoma

Compound	growth (DU-145 prostate)	growth (K-562 leukemia)	growth (MALME-3M melanoma)	growth (MDA-MB-231 breast)	growth (RXF 393 renal)	growth (SF-268 CNS)	growth (SF-295 CNS)	growth (SF-539 CNS)	growth (UACC-257 melanoma)	growth (M14 melanoma)	growth (HCT-15 colon)	growth (HT29 colon)	growth (SNB-75 CNS)	growth (SNB-19 CNS)	growth (U251 CNS)	growth (PC-3 prostate)	growth (SK-MEL-5 melanoma)	growth (UACC-62 melanoma)	growth (LOX IMVI melanoma)	growth (SK-MEL-28 melanoma)
COc1ccc(-c2ccc(NC(=O)Nc3ccc(Cl)c(C(F)(F)F)c3)c(C)n2)cc1	54.5%	16.7%	82.6%	85%	81.4%	73.7%	47%	81.3%	57.1%	31.9%	37.8%	46.4%	73.4%	57.3%	33.6%	14.7%	55.7%	65.6%	64.5%	71.4%
COc1ccc(-c2nn(-c3ccc(NC(=O)Nc4ccc(Cl)c(C(F)(F)F)c4)cc3)cc2-c2ccncc2)cc1Cl	20.5%	10.3%	2.95% (active)	-52.1% (active)	-68.3% (active)	19%	-25.9% (active)	-1.2% (active)	-5.92% (active)	-4.4% (active)	4.89% (active)	1.91% (active)	32.8%	30.1%	-7.17% (active)	4.33% (active)	-86.8% (active)	0.79% (active)	2.18% (active)	12.2%
O=C(Nc1cccc(-n2ccc3c(NC(=O)c4ccccc4)nccc32)c1)c1cccc(C(F)(F)F)c1	-10.9% (active)	12.1%	48.3%	3.85% (active)	-49.4% (active)	14.8%	-8.39% (active)	4.4% (active)	42.4%	7.48% (active)	9.77% (active)	-13.2% (active)	44.6%	28.5%	7.1% (active)	33.2%	-45.4% (active)	29.6%	8.39% (active)	40.9%
CCc1cccc(C)c1NC(=O)c1sc2nc3c(cc2c1N)CCCCC3	13.2%	9.14% (active)	47%	35.6%	11.6%	56.5%	27%	11.1%	71.7%	3.86% (active)	27.5%	8.55% (active)	6.57% (active)	26.8%	24.1%	35.5%	14.2%	30.2%	45.1%	67.6%
CO[C@H]1/C=C/C=C/C=C/C[C@H](OC(=O)[C@@H](C)NC(=O)C2CCCCC2)[C@H](C)[C@@H](O)/C(C)=C\CCC2=CC(=O)C=C(NC(=O)C1)C2=O	-13.8% (active)	3.3% (active)	-7.99% (active)	5.38% (active)	-40.2% (active)	-7.66% (active)	-33.5% (active)	-49.3% (active)	-18.9% (active)	-40.3% (active)	6.39% (active)	-28.8% (active)	-20.2% (active)	2.4% (active)	-19.6% (active)	-2.95% (active)	-57% (active)	2.09% (active)	-38.8% (active)	-3.36% (active)
CCCCN(CCCC)c1ccc(C(=N)c2ccc(N(C)C)cc2)cc1	-21% (active)	-30.9% (active)	-81.6% (active)	-76.7% (active)	-75% (active)	-21.8% (active)	-72.1% (active)	-89.1% (active)	-62.8% (active)	-93.3% (active)	-58.7% (active)	-50.8% (active)	-46.6% (active)	6.19% (active)	-17% (active)	-14.7% (active)	-99.8% (active)	-71.9% (active)	-95.9% (active)	-70.1% (active)
CCCCC(=O)Nc1nc2ccc(SCCC)cc2s1	67.4%	16.5%	50%	51.9%	45.9%	61.6%	45.1%	50.5%	66.8%	37.3%	43.6%	18%	33.2%	64.4%	39.9%	47.8%	42.7%	43.3%	43.2%	64.8%
CCN(CC)C(=O)C1CCN(C(=O)c2ccccc2)CC1	109%	99.1%	102%	105%	105%	92.7%	96.7%	101%	103%	102%	104%	104%	94%	100%	101%	96.9%	101%	97.2%	96.7%	107%
CCC1(C(N)=O)CC2C=CC1CC2 (stereo not given)	116%	113%	113%	97.8%	108%	110%	102%	102%	77.1%	91.4%	109%	106%	95.9%	90.2%	110%	103%	98.7%	104%	96.2%	125%
CC(=O)N1N=C2N(Cc3ccccc3)C(=O)c3c(sc4c3CCCC4)N2C1c1cn(-c2ccccc2)nc1-c1ccc(Cl)cc1 (stereo not given)	112%	93.4%	99.9%	99.1%	101%	100%	109%	92.6%	113%	100%	96.9%	107%	99.3%	94.2%	87.2%	92.6%	102%	95.5%	92.9%	104%
CCN(CC)CCNC(=O)c1c(C)[nH]c(/C=C2\C(=O)Nc3cc(NC(=O)NC(=O)c4ccc(OC)cc4F)ccc32)c1C	97.3%	10.9%	108%	77.8%	66.4%	102%	117%	94.7%	111%	105%	72.7%	31.7%	94%	92.4%	92.8%	86.8%	85.3%	104%	97%	99.7%
Cc1ccc(Cn2cc(COc3ccc4c5ccnc(C)c5n(CCCc5ccccc5)c4c3)nn2)cc1	103%	62.3%	87.9%	75.8%	114%	95.9%	87.7%	89.9%	109%	86.2%	86.2%	71.8%	97.6%	99.4%	110%	81.4%	80.4%	95%	91.1%	104%
O=c1nc(N2CCOCC2)oc2c(-c3cccc4ccccc34)cccc12	97.7%	90.1%	75.2%	93.5%	61.1%	80.6%	89.2%	85%	96.5%	93.2%	93.3%	89.6%	46.9%	91.8%	85.8%	59.7%	79.2%	54.4%	80.1%	94.4%
CCCCOc1nc2ccc(Cl)cc2cc1/C=C/C(=O)/C=C/c1ccc(Cl)cc1	84.7%	57%	104%	86.5%	41.6%	81%	79.5%	100%	84%	18%	81.9%	25.2%	86.4%	93.9%	35.3%	57.5%	49.4%	67.5%	24.1%	81.9%
Cc1[nH]c2ccc(F)cc2c1CCNC(=O)C1CCN(C(=O)c2ccc(-c3ccccc3)cc2)CC1	68.8%	17.3%	63.6%	62.7%	54.5%	60.4%	37.6%	66.8%	58.1%	40.8%	35.2%	5.89% (active)	49.1%	65.3%	48.7%	23.2%	27.4%	55%	48.8%	67.7%
